Measured values reported in PubChem BioAssay (NCI).
Several values for one entry are separate records, joined by “and”; a condition that tells them apart may be missing. Equal entries are not always repeated. The panel holds about 83,000 compounds, 20% with a hit somewhere; the sample as a whole holds those more often.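 Testing used 96-well plates and a 48-hour single-concentration exposure. Example: -40 means 40% of the starting cells died.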 Activity calls are given as the source filed them. The calls were made as follows: active = growth percent below 10; inactive = the rest.

Assays:
Assay in all cases: NCI-60 one-dose screen, 48 h (100 = growth as untreated, 0 = no growth, -100 = all killed)
Conditions in all cases: 10 µM unless noted
NCI-H23 lung = tested on: NCI-H23 lung
NCI-H226 lung = tested on: NCI-H226 lung
NCI-H322M lung = tested on: NCI-H322M lung
HOP-62 NSCLC = tested on: HOP-62 NSCLC
NCI-H460 lung = tested on: NCI-H460 lung
HOP-92 NSCLC = tested on: HOP-92 NSCLC
NCI-H522 lung = tested on: NCI-H522 lung
A549/ATCC NSCLC = tested on: A549/ATCC NSCLC
786-0 renal = tested on: 786-0 renal
COLO 205 colon = tested on: COLO 205 colon
DU-145 prostate = tested on: DU-145 prostate
K-562 leukemia = tested on: K-562 leukemia
MALME-3M melanoma = tested on: MALME-3M melanoma
MDA-MB-231 breast = tested on: MDA-MB-231 breast
RXF 393 renal = tested on: RXF 393 renal
SF-268 CNS = tested on: SF-268 CNS
SF-295 CNS = tested on: SF-295 CNS
SF-539 CNS = tested on: SF-539 CNS
UACC-257 melanoma = tested on: UACC-257 melanoma
M14 melanoma = tested on: M14 melanoma

Measured: growth

CN(C)C(=S)N(C)C
inactive: NCI-H23 lung 99.4% | NCI-H226 lung 108% | NCI-H322M lung 140% | HOP-62 NSCLC 95.6% | NCI-H460 lung 119% | HOP-92 NSCLC 93.4% | NCI-H522 lung 83.2% | A549/ATCC NSCLC 100% | 786-0 renal 108% | COLO 205 colon 123% | DU-145 prostate 110% | K-562 leukemia 106% | MALME-3M melanoma 165% | MDA-MB-231 breast 111% | RXF 393 renal 114% | SF-268 CNS 103% | SF-295 CNS 112% | SF-539 CNS 99.2% | UACC-257 melanoma 107% | M14 melanoma 101%

CC1=CC(=O)C=CC1=Nc1ccc(N(C)C)cc1
62% (inactive) and 7.74% (active): K-562 leukemia
inactive: NCI-H226 lung 95.6% and 70.4% | NCI-H322M lung 99.2% and 88.2% | HOP-62 NSCLC 92.4% and 72% | NCI-H460 lung 103% and 70.1% | NCI-H522 lung 29.9% | A549/ATCC NSCLC 101% and 58.7% | 786-0 renal 95.2% and 76% | DU-145 prostate 107% and 71.8% | MALME-3M melanoma 112% and 66.4% | MDA-MB-231 breast 87.1% | RXF 393 renal 93.2% and 50.6% | SF-268 CNS 93.9% and 66.9% | SF-295 CNS 84.7% and 65.6% | SF-539 CNS 94.1% and 44.5% | UACC-257 melanoma 82% | M14 melanoma 93.5% and 41.1%
71.1% (inactive) and -30.2% (active): COLO 205 colon
87% (inactive) and -21.1% (active): NCI-H23 lung
81.2% (inactive) and 7.79% (active): HOP-92 NSCLC

CC1(C)CC(=O)NC1=O
inactive: NCI-H23 lung 96.5% | NCI-H226 lung 99.6% | NCI-H322M lung 94.2% | HOP-62 NSCLC 101% | NCI-H460 lung 108% | HOP-92 NSCLC 114% | NCI-H522 lung 96.8% | A549/ATCC NSCLC 99.3% | 786-0 renal 97.6% | COLO 205 colon 113% | DU-145 prostate 109% | K-562 leukemia 94.8% | MALME-3M melanoma 102% | MDA-MB-231 breast 106% | RXF 393 renal 97.7% | SF-268 CNS 100% | SF-295 CNS 108% | SF-539 CNS 93.5% | UACC-257 melanoma 101% | M14 melanoma 95%

COC(=O)c1ccccc1Cl
active: K-562 leukemia 8.26%
inactive: NCI-H23 lung 103% | NCI-H226 lung 101% | NCI-H322M lung 97.4% | HOP-62 NSCLC 98.3% | NCI-H460 lung 106% | HOP-92 NSCLC 85.3% | NCI-H522 lung 102% | A549/ATCC NSCLC 99.4% | 786-0 renal 102% | COLO 205 colon 102% | DU-145 prostate 106% | MALME-3M melanoma 95% | MDA-MB-231 breast 111% | RXF 393 renal 121% | SF-268 CNS 98.9% | SF-295 CNS 92.1% | SF-539 CNS 93.5% | UACC-257 melanoma 102% | M14 melanoma 102%

COc1cc(NCCCCCCCNC(C)C)c2nccc(C)c2c1
53.8% (inactive) and -5.98% (active): COLO 205 colon
54.8% (inactive) and 7.58% (active): K-562 leukemia
inactive: NCI-H23 lung 81.4% and 77.1% | NCI-H226 lung 90.9% and 75.7% | NCI-H322M lung 87% and 68.5% | HOP-62 NSCLC 73.6% and 72.1% | NCI-H460 lung 85.5% and 57.2% | HOP-92 NSCLC 39.3% and 75.6% | NCI-H522 lung 89.1% and 91.7% | A549/ATCC NSCLC 95.1% and 90.6% | 786-0 renal 82.5% and 82.1% | DU-145 prostate 102% and 91.4% | MALME-3M melanoma 94.6% and 42.1% | MDA-MB-231 breast 68% and 62.9% | RXF 393 renal 81.4% and 107% | SF-268 CNS 93.2% and 82.1% | SF-295 CNS 71.8% | SF-539 CNS 91.5% and 73.1% | UACC-257 melanoma 107% and 89.7% | M14 melanoma 82.8% and 68%

N=c1sc2ccccc2n1CC(=O)O
inactive: NCI-H23 lung 108% | NCI-H226 lung 98.1% | NCI-H322M lung 103% | HOP-62 NSCLC 88.8% | NCI-H460 lung 109% | HOP-92 NSCLC 82.1% | NCI-H522 lung 87.1% | A549/ATCC NSCLC 83.7% | 786-0 renal 101% | COLO 205 colon 106% | DU-145 prostate 110% | K-562 leukemia 108% | MALME-3M melanoma 110% | MDA-MB-231 breast 102% | RXF 393 renal 113% | SF-268 CNS 98.7% | SF-295 CNS 98% | SF-539 CNS 101% | UACC-257 melanoma 89.7% | M14 melanoma 95.7%
